Shown are actives, neighbours in structure and some others; about 6.8% of the full set was active somewhere.
C diff growth – C. difficile growth inhibition; Clostridium difficile clinical isolate growth, OD600, 24 h; stronger effect = lower value; growth activity, negative = inhibition, % at 16 µg/mL (by protocol); actives 0.25% (n = 86,000);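 active means mean growth activity at or below -80% and every replicate also at or below -80%; inconclusive means mean at or below -80% but some replicate above -80%; inactive means mean growth activity above -80%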;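 further: 0% = DMSO wells and -100% = levofloxacin 16 µg/mL wells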
T cruzi growth-1 – T. cruzi proliferation inhibition; inhibition, % at 8.34 µM; actives 5.9% (n = 77,000); T. cruzi beta-gal in NIH3T3, GalScreen luminescence, 90 h;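 active means mean inhibition above about 93%, with at least 55% of replicates each passing it, limit read from the data, passing the limit was not always enough; inconclusive means only one of those two conditions holds; inactive means neither condition holds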
Pf Dd2 inh – blocks growth of Plasmodium falciparum Dd2 parasites. P. falciparum Dd2 growth, SYBR Green, 72 h; stronger effect = lower value. actives 2.3% (n = 94,000). activity change, % at 10 µM; in the data active means activity change below about -80%; inconclusive means no clear call, values can overlap the other calls
T cruzi growth-2 – blocks T. cruzi growth in NIH3T3 host cells | actives 72% (n = 5,600) | AID 651739 | shares compounds with T cruzi growth-1 | inhibition, % at 8.35 µM | T. cruzi beta-gal in NIH3T3, GalScreen luminescence, 90 h;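 active means mean replicate inhibition above about 95% and at least 55% of replicates individually reaching it, limit read from the data; inconclusive means only one of the two criteria is met; inactive means neither criterion is met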
T cruzi growth-3 – inhibitors of T. cruzi proliferation. AID 651740. actives 21% (n = 5,600). shares compounds with T cruzi growth-1. T. cruzi beta-gal in NIH3T3, GalScreen luminescence, 90 h. inhibition, % at 2.09 µM;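 active means mean inhibition above about 95%, with at least 55% of replicates also reaching it, limit read from the data; inconclusive means meets just one of the two conditions; inactive means meets neither condition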;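 further: plate controls were neutral control median for no effect and positive control median for full effect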
NIH3T3 tox – kills mouse NIH/3T3 fibroblasts. NIH/3T3 viability, CellTiter-Glo ATP luminescence, 90 h. actives 14% (n = 5,600). AID 651742. shares compounds with T cruzi growth-1. cytotoxicity (signal decrease), % at 8.35 µM;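 active means mean signal decrease across replicates above about 35% based on untreated-well scatter, with enough replicates individually passing, limit read from the data; inconclusive means no rule stated though some were filed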;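 further: 0% = median of neutral control wells and 100% = median of positive control wells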
3T3 cytotox 2 – kills mouse NIH/3T3 fibroblasts. shares compounds with T cruzi growth-1. NIH/3T3 viability, CellTiter-Glo ATP luminescence, 90 h. inhibition, % at 24.9 µM. actives 56% (n = 5,600);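 active means mean loss of cell viability signal at or above a set limit, and enough replicates individually reaching it; inconclusive means meets only the mean limit or only the replicate share; inactive means meets neither condition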;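 further: 0% = median of neutral control wells and 100% = median of positive control wells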
An asterisk follows results filed as active; ? = inconclusive; nt = no result given.

SMILES	C diff growth	T cruzi growth-1	Pf Dd2 inh	T cruzi growth-2	T cruzi growth-3	NIH3T3 tox	3T3 cytotox 2
O=C(C[C@H]1CC[C@@H](NC(=O)c2ccccc2)[C@H](CO)O1)NCCc1ccncc1	0	nt	nt	nt	nt	nt	nt
O=C(C1CCCC1)N1CCCCN2[C@H](CO)[C@H](c3ccc(C#CC4CC4)cc3)[C@H]2C1	-10	113*	-21	104*	79	4	37*
CC(C)C#Cc1cnc2c(c1)C(=O)N([C@@H](C)CO)C[C@@H](C)[C@@H](CN(C)Cc1cncnc1)O2	-1	-50	18	nt	nt	nt	nt
CC(C)C#Cc1ccc2c(c1)O[C@@H](CN(C)C(=O)c1ccccc1)[C@@H](C)CN([C@H](C)CO)S2(=O)=O	13	69	-52	nt	nt	nt	nt
CC(=O)N[C@H]1CC[C@@H](CC(=O)NCc2ccc(Cl)cc2)O[C@H]1CO	9	-52	-3	nt	nt	nt	nt
COc1cccc(-c2ccc([C@@H]3[C@@H](CO)N4CCCCN(C(=O)c5ccc6c(c5)OCO6)C[C@@H]34)cc2)c1	58	?	20	104*	57	27	56*
C[C@@H]1CCCCO[C@H](CN(C)C(=O)Nc2cccc3ccccc23)[C@@H](C)CN([C@H](C)CO)C(=O)c2cc(NC(=O)Cc3ccccc3)ccc2O1	6	23	-39	nt	nt	nt	nt
C[C@@H]1CN([C@H](C)CO)C(=O)c2c(c3ccccc3n2C)-c2ccccc2CO[C@H]1CN(C)S(=O)(=O)c1ccc(F)cc1	nt	63	-40	nt	nt	nt	nt
Cc1ccccc1S(=O)(=O)N1C[C@@H](O)COC[C@@H]2O[C@H](CC(=O)N3CCN(C)CC3)CC[C@H]21	-4	?	nt	-27	-15	-5	2
C[C@H]1CN([C@@H](C)CO)S(=O)(=O)c2ccc(-c3cccc(F)c3)cc2O[C@@H]1CN(C)C(=O)c1cccc(F)c1	8	83	-54	nt	nt	nt	nt
Cc1ccc(S(=O)(=O)N(C)C[C@@H]2Oc3ncc(C#CCC(C)C)cc3C(=O)N([C@@H](C)CO)C[C@H]2C)cc1	-9	117*	-26	104*	85	11	102*
Cc1ccc(S(=O)(=O)NC[C@H]2CC[C@H]3[C@H](CN3Cc3cc(F)ccc3F)O2)cc1	-5	nt	28	nt	nt	nt	nt
C[C@H]1CN([C@@H](C)CO)C(=O)c2cccc(NC(=O)c3cnccn3)c2O[C@H]1CN(C)C(=O)Nc1ccc2c(c1)OCO2	nt	17	1	nt	nt	nt	nt
COc1ccc2c3c([nH]c2c1)[C@H](CO)N(S(=O)(=O)c1ccc(C)cc1)CC31CCN(Cc2nccs2)CC1	-5	nt	-73	nt	nt	nt	nt
C[C@@H]1CN([C@@H](C)CO)C(=O)c2cc(NC(=O)Nc3ccc(F)cc3)ccc2O[C@@H](C)CCCCO[C@H]1CN(C)CC1CC1	10	81	-22	nt	nt	nt	nt
C[C@H]1CN([C@@H](C)CO)C(=O)c2cccc(N(C)C)c2O[C@@H]1CN(C)Cc1ccc(C(F)(F)F)cc1	-3	103*	-50	45	36	10	66*
CCCC#Cc1ccc2c(c1)O[C@H](CN(C)C(=O)c1ccccc1)[C@@H](C)CN([C@@H](C)CO)S2(=O)=O	4	112*	-41	104*	60	21	35*
C[C@H]1CN([C@@H](C)CO)C(=O)c2cccc(NC(=O)C3CC3)c2O[C@@H]1CN(C)Cc1ccc(-c2ccccc2)cc1	26	73	-60	nt	nt	nt	nt
C[C@@H](O)C#Cc1cnc2c(c1)C(=O)N([C@@H](C)CO)C[C@H](C)[C@H](CN(C)C(=O)Nc1ccc(F)cc1)O2	1	-40	38	nt	nt	nt	nt
COc1ccc(NC(=O)Nc2ccc3c(c2)C(=O)N([C@@H](C)CO)C[C@H](C)[C@@H](CN(C)Cc2ccc(Cl)c(Cl)c2)OCCCC[C@H](C)O3)cc1	0	124*	-29	99*	113*	16	21
C[C@@H]1CN([C@H](C)CO)C(=O)Cc2cc(NC(=O)Cc3cn(C)c4ccccc34)ccc2O[C@@H]1CN(C)C	0	nt	3	nt	nt	nt	nt
COc1ccccc1CNC(=O)C[C@@H]1C[C@@H]2c3cc(NC(=O)Cc4ccncc4)ccc3O[C@@H]2[C@H](CO)O1	1	-45	-47	nt	nt	nt	nt
COc1cccc(-c2ccc([C@H]3[C@H](CO)N4CCCCN(C(=O)NC(C)C)C[C@@H]34)cc2)c1	-13	108*	23	110*	81	37*	31*
C[C@@H]1CN([C@@H](C)CO)C(=O)c2cc(C3=CCCC3)cnc2O[C@H]1CN(C)C	11	24	13	nt	nt	nt	nt
COc1cccc(S(=O)(=O)N[C@@H]2CC[C@H](CC(=O)NCc3ccccc3)O[C@H]2CO)c1	-1	-44	4	nt	nt	nt	nt
SMILES	C diff growth	T cruzi growth-1	Pf Dd2 inh	T cruzi growth-2	T cruzi growth-3	NIH3T3 tox	3T3 cytotox 2
C[C@H](O)C#Cc1ccc2c(c1)O[C@@H](CN(C)Cc1ccc(-c3ccccc3)cc1)[C@@H](C)CN([C@H](C)CO)S2(=O)=O	5	78	-42	nt	nt	nt	nt
C[C@@H]1CN([C@H](C)CO)C(=O)c2cc(/C=C/c3ccccc3)cnc2O[C@@H]1CN(C)C(=O)Nc1ccccc1F	-2	85	-34	nt	nt	nt	nt
CO[C@H]1CN(C)C(=O)c2cc(NS(=O)(=O)c3cn(C)cn3)ccc2OC[C@H](C)N(Cc2cccc(F)c2)C[C@H]1C	nt	nt	-7	nt	nt	nt	nt
COc1ccc(CNC(=O)C[C@H]2C[C@@H]3c4cc(NS(C)(=O)=O)ccc4O[C@@H]3[C@H](CO)O2)cc1	0	21	13	nt	nt	nt	nt
O=C(C1CCCC1)N1CCCCN2[C@@H](CO)[C@@H](c3ccc(-c4cccc(F)c4)cc3)[C@@H]2C1	21	78	-35	nt	nt	nt	nt
CC(C)CC#Cc1ccc([C@H]2[C@H](CO)N3C(=O)CN(C(=O)NC4CCCC4)C[C@@H]23)cc1	-21	nt	-1	nt	nt	nt	nt
C[C@@H]1CCCCO[C@H](CN(C)C(=O)Nc2ccc3c(c2)OCO3)[C@@H](C)CN([C@@H](C)CO)C(=O)c2cc(NC(=O)C3CCCCC3)ccc2O1	-1	47	-64	nt	nt	nt	nt
COc1ccccc1C#Cc1ccc([C@H]2[C@@H](C#N)N(C(=O)C3CC3)[C@@H]2CO)cc1	-1	97*	-42	101*	107*	30	50*
CCS(=O)(=O)N1[C@H](CO)[C@@H](c2ccc(C#Cc3ccccc3F)cc2)[C@@H]1C#N	-3	?	-63	107*	109*	-1	5
COC(=O)C[C@H]1CC[C@H](NS(=O)(=O)c2ccc(OC)cc2)[C@H](CO)O1	nt	-27	12	nt	nt	nt	nt
C[C@H](CO)N1C[C@H](C)[C@H](CN(C)S(=O)(=O)c2ccc(F)cc2)Oc2ccc(N(C)C)cc2C1=O	-1	nt	8	nt	nt	nt	nt
C[C@H](CO)N1C[C@H](C)[C@@H](CN(C)Cc2ccc(C(F)(F)F)cc2)Oc2ccc(NC(=O)Nc3cccc4ccccc34)cc2C1=O	3	100*	11	107*	60	24	12
O=C(c1ccccc1)N1CC[C@H]2[C@H](CO)Nc3ccc(C#Cc4cccc(F)c4)cc3[C@H]21	42	122*	-34	112*	79	10	39*

Screening results from PubChem.
